Tau fibril ThT: blocks human tau fibril formation measured by thioflavin T. recombinant tau K18 P301L, heparin-induced fibrillization, ThT fluorescence. Potency, µM (top dose mostly 57.4 µM), hits mostly inhibitors. actives 2.1% (n = 270,000). AID 1460; further: nearly all actives have a fitted effect of over 55% in size
Target sequence (P10636 561-689 P618L limits assumed): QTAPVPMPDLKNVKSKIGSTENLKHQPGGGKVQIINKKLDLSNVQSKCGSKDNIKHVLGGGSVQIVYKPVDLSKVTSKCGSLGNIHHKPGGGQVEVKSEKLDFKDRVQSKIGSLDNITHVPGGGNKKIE
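Heparin-induced (20 uM) aggregation of recombinant human K18 P301L tau, 15 uM unlabeled with 0.24 uM labeled, pH 7 acetate buffer, 6 hr at 37 C with compound. Fibrils quantified by 30 uM ThT fluorescence after 1 hr ambient incubation.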
FBPA coupling cs: counter-screen for Giardia aldolase inhibitors: coupling enzyme system | coupling enzyme system counterscreen, AmpLite Red fluorescence | actives 0.67% (n = 290,000) | activity change, negative = inhibition, % at 58.2 µM, hits read low; in the data active means activity change below about -30%
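Counterscreen of the coupled detection system alone, without aldolase: glyceraldehyde-3-phosphate coupling enzymes plus AmpLite Red readout. Compounds at 57.5 uM final, 10 min RT preincubation, 20 min RT reaction, fluorescence 525/598 nm.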
Tau fluor counter: counter-screen for tau fibril formation inhibitors; tau K18 P301L (four-repeat tau fragment) Alexa594 fluorescence, heparin fibrillization; Potency, µM (highest dose often 57.7 µM); actives 0.93% (n = 280,000); further: nearly all actives have a fitted effect of over 55% in size
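Human K18 P301L tau (15 uM unlabeled plus 0.24 uM Alexa 594-labeled, final) in 100 mM sodium acetate pH 7 was mixed with compound and 20 uM heparin and incubated 6 hr at 37 C.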
Tau fibril FP: blocks human tau fibril formation measured by polarization. actives 0.39% (n = 280,000). K18 P301L tau heparin fibrillization, Alexa594 FP, 6 h. AID 1468. P10636. Potency, µM (highest dose often 57.7 µM), usual class: inhibitors; further: nearly all actives have a fitted effect of over 55% in size
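Steps: dispense K18 P301L tau (15 uM plus 0.24 uM Alexa 594 tracer, final) in pH 7 sodium acetate; add compound; add heparin (20 uM final); incubate 6 hr, 37 C; add ThT (30 uM final); after 1 hr ambient, read FP.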
G9a inh: inhibitors of human histone lysine methyltransferase G9a | G9a H3K9 monomethylation, AlphaScreen, 2 h | Potency, µM (highest dose often 102 µM), most hits filed as inhibitors | actives 8.8% (n = 350,000) | Q96KQ7; further: nearly all actives have a fitted effect of over 75% in size
Target sequence (Q96KQ7 913-1193 limits assumed): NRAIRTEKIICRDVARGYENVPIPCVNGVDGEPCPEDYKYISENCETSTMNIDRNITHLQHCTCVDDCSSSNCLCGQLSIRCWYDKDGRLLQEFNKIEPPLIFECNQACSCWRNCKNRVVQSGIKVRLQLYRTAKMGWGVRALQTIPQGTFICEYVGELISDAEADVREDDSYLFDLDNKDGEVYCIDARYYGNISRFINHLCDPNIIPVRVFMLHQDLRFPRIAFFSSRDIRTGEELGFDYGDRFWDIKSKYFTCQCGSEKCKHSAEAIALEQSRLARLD
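Enzyme 20 nM + cpd, 15 min RT; add b-H3K9 pep 500 nM / SAM 20 uM; 2 h RT; anti-H3K9me1 Ab 0.5 ug/mL + SA donor / anti-rabbit acceptor beads 20 ug/mL each, 10 min; AlphaScreen read.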
Sfp PPTase inh: blocks B. subtilis Sfp PPTase activity; Biochemical Sfp PPTase activity, qHTS; Potency, µM, actives largely listed as inhibitors; actives 3.5% (n = 310,000); AID 1490;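 further: the enzyme is Sfp with the accession as filed and its product quenches rhodamine fluorescence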
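Step 1, compound plus 15 nM Sfp-PPTase, 15 min, room temperature. Step 2, add rhodamine-CoA (5 uM) and BHQ-2-YbbR (12.5 uM). Step 3, read 525/598 nm fluorescence at 0 and 30 min.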
Numbers stand for hits; . = inactive; ? = inconclusive; / = not tested or not shown; ! = a repeat was not active; [ ] = another dose, or the depositor's remark. Sampled rows, rich in hits. Any-hit rate of the full collection: about 11%. Unless noted, the call rests on the fitted dose curve; in most records, active means well fitted curve in the direction sought with a large enough effect; inconclusive means small, poorly fitted or top-dose-only effect, or another doubt; inactive means no such curve, though single readings can be large; an effect the other way counts as inactive or inconclusive.

SMILES	Tau fibril ThT	FBPA coupling cs	Tau fluor counter	Tau fibril FP	G9a inh	Sfp PPTase inh
O=c1[nH]c(=S)[nH]c(O)c1N=Nc1ccc(-c2ccccc2)cc1[N+](=O)[O-]	4µM	.	?	.	11µM	79µM
CN1CCN(C(=O)COc2ccc3ccccc3c2)CC1	/	.	/	/	.	.
CC(=O)Nc1nc(CCl)cs1	.	.	.	.	20µM	.
Ic1ccccc1CNC1C2CCN(CC2)C1C(c1ccccc1)c1ccccc1 (configuration not stated)	.	/	.	.	2µM	/
CCCCC/C=C\C/C=C\C/C=C\C/C=C\CCCC(=O)OC(CO)CO	?	.	.	.	.	.
COC(=O)[C@@H]1[C@@H]2C[C@H]3c4[nH]c5cc(OC)ccc5c4CCN3C[C@@H]2C[C@H](OC(=O)/C=C\c2cc(OC)c(OC)c(OC)c2)[C@H]1OC	/	.	/	/	?	.
CCN1C(=O)NC(=O)/C(=C\c2cn(CC(=O)N3CCCC3)c3ccccc23)C1=O	/	.	/	/	.	56µM
CCCn1c(C)c(C(=O)c2ccc3ccccc3c2)c2ccccc21	.	/	.	.	.	/
CC1=NN(c2ccccc2)C(=O)C1/C=C1/C(=O)NC(=O)N(c2cccc(C)c2)C1=O (configuration not stated)	?	.	.	.	.	.
N#CC(C#N)=NNc1ccc(S(=O)(=O)N2CCCC2)cc1	18µM	.	.	.	?	.
O=c1[nH]c(O)c(N=Nc2ccc(S(=O)(=O)N3CCOCC3)cc2)c(=O)[nH]1	?	.	.	.	12.6µM	.
CC1OC(O[C@@H]2C(O)CC(O[C@@H]3C(O)C[C@@H](OC4CC[C@]5(C)[C@H](CC[C@H]6[C@@H]5CC[C@]5(C)C(C7=CC(=O)OC7)C(O)C[C@@]65O)C4)OC3C)OC2C)CC(O)C1O (some centres not stated)	?	.	.	.	/	.
CN(C(=O)COc1nc2ccccc2s1)c1ccccc1	/	.	/	/	/	.
O=C1NC(=O)N(c2ccccc2)C(=O)/C1=C\c1ccc([N+](=O)[O-])o1	17.8µM	.	?	?	12.6µM	17.8µM
COc1ccccc1C1Nc2ccccc2-n2c(-c3ccccc3)c3c(=O)n(C)c(=O)n(C)c3c21 (configuration not stated)	.	/	.	.	?	/
O=C(O)c1ccccc1-c1ccc(C=C2C(=O)N(c3ccccc3)C(=S)N(c3ccccc3)C2=O)o1	/	.	/	/	.[0.501 µM]	50.1µM
Oc1cccc2nc3ccccc3nc12	16µM	.	.	.	28µM	.
Cn1cc(C(=O)C(=O)N[C@H]2CN3CCC2CC3)c2ccccc21	.	.	.	.	.	56.2µM!
O=C1NC(=O)N(c2ccccc2F)C(=O)/C1=C/c1cn(CC(=O)N2CCOCC2)c2ccccc12	/	.	/	/	16µM	?
NCCCC[C@H](NC(=O)[C@H](Cc1ccccc1)NC(=O)[C@H](CCCN=C(N)N)NC(=O)[C@@H](N)Cc1ccc(O)cc1)C(N)=O	.	/	.	.	.	.
CS(=O)(=O)NNP(=O)(NNS(C)(=O)=O)NC(=O)c1ccc(Br)cc1	.	.	.	.	44.7µM	.
COc1ccc(CN2CCN(C(=O)COc3ccccc3)CC2)c(OC)c1	.	/	.	.	3.5µM	/
CS(=O)(=O)NNP(=O)(NNS(C)(=O)=O)NC(=O)c1ccccc1	.	.	.	.	56.2µM	.
CCOc1ccc(CN(CCc2ccc3c(c2)OCO3)Cc2cccc(OC)c2)cc1	.	/	.	.	2.2µM	/
CN(C)C(=O)Oc1cccc2c(OC(=O)N(C)C)cccc12	.	.	.	.	?	.
SMILES	Tau fibril ThT	FBPA coupling cs	Tau fluor counter	Tau fibril FP	G9a inh	Sfp PPTase inh
CNS(=O)(=O)c1ccc(-c2ccc(C=C3C(=O)NC(=O)NC3=O)o2)cc1	/	.	/	/	8.91µM	35.5µM
CCC1CCCCN1CC(=O)c1ccc(OC(F)F)cc1 (configuration not stated)	.	.	.	.	14µM	?
CC(CN)CC(=O)O (configuration not stated)	.	/	.	.	.	.
CC12C=CC(=O)C=C1CCC1C2=CCC2(C)C1CC[C@@H]2C(=O)CN1CCN(c2cc(N3CCCC3)nc(N3CCCC3)n2)CC1 (some centres not stated)	7.1µM	-38	.	?	13µM	?
CSCC[C@H](NC(=O)[C@H](CC(C)C)NC(=O)[C@@H](Cc1cnc[nH]1)NC(=O)[C@H](Cc1ccccc1)NC(=O)[C@@H](Cc1ccccc1)NC(=O)[C@@H](N)Cc1ccc(O)cc1)C(N)=O	/	.	/	/	/	.
N#CN=C1SCCN1Cc1ccc(Cl)nc1	/	.	/	/	/	.
CCN1C(=O)C(=Cc2ccc(C)s2)C(=O)N(CC)C1=S	14µM	.	.	?	35µM	?
ClC1=C(Cl)C(Cl)=C(Cl)C1=C/C=C/c1ccccc1	11µM	.	14µM[quencher]	?	3.2µM	.
CC[C@@H]1[C@@H]2C[C@H]3[C@H]4N(C)c5ccccc5[C@@]45C[C@@H]([C@@H]2[C@@H]5O)N3[C@H]1O	/	.	/	/	.[21.5 µM]	.
CN[C@H](CC(C)C)C(=O)N[C@H]1C(=O)N[C@@H](CC(N)=O)C(=O)N[C@H]2C(=O)N[C@H]3C(=O)N[C@H](C(=O)N[C@H](C(=O)O)c4cc(O)cc(O)c4-c4cc3ccc4O)[C@H](O)c3ccc(c(Cl)c3)Oc3cc2cc(c3O[C@@H]2O[C@H](CO)[C@@H](O)[C@H](O)[C@H]2O[C@H]2C[C@](C)(N)[C@H](O)[C@H](C)O2)Oc2ccc(cc2Cl)[C@H]1O	.	/	.	.	.[12.7 µM]	/
CCOP(=S)(OCC)O/N=C(\C#N)c1ccccc1Cl	/	.	/	/	/	?
COc1cccc(-n2c(CN3CCOCC3)nc3ccc([N+](=O)[O-])cc3c2=O)c1	/	.	/	/	44.7µM	?
O=C(N/N=C/c1c(O)n(C2CCCCC2)c(=S)[nH]c1=O)c1ccccc1	/	.	/	/	?	.
COc1nnc(-c2ccc(N3CCCCC3)c(NC(=O)c3ccc(Cl)cc3)c2)c2ccccc12	.	/	.	.	?	/
C=CCc1cc(OC)c2c(c1)OCO2	/	/	/	/	.[12.7 µM]	/
Cn1c(=O)oc2cc(S(=O)(=O)N3CCCC(C(=O)N4CCN(c5cccc(Cl)c5)CC4)C3)ccc21 (configuration not stated)	.	/	.	.	?	/
O=c1c2ccccc2nc(/C=C/c2ccccc2)n1-c1ccccc1O	/	.	/	/	.[0.501 µM]	.
O=C(Oc1ccc(C(=S)N2CCOCC2)cc1)c1ccc([N+](=O)[O-])cc1[N+](=O)[O-]	/	.	/	/	44.7µM	.
O=c1[nH]c(=S)[nH]c(O)c1N=Nc1cc2c(cc1[N+](=O)[O-])OCO2	13µM	.	.	.	50µM	.
Cc1cc(/C=C2\C(=O)NC(=O)N(C)C2=O)c(C)n1-c1ccc2c(c1)OCO2	?	.	.	.	.	.
O=[N+]([O-])c1ccccc1CNCCc1ccc(F)cc1	.	.	.	.	7.9µM	.
